# Measurements published in the supplement of paper PMC10498489.
# Out of some 2,300 compounds screened, about 330 (14%) showed activity.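 The calls were made as follows: active = median modified Z-score above 1.96; inactive = 1.96 or below.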 Not all results are given here.
# System: HepG2 Srxn1-GFP reporter cells (+30 nM CDDO-Me)
# Test: Srxn1-GFP intensity median modified Z-score relative to plate median; higher = stronger NRF2 / oxidative stress reporter activation, active = hit call of the paper
# Conditions: 10 µM; exposure time: 24h
# How it was run: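 In 96-well plates holding 20,000 HepG2 Srxn1-GFP BAC reporter cells per well, compound at 10 μM and an NRF2 activator at 30 nM were added together for 24 h, with DMSO at ≤0.1%, across three replicate plates. After fixation in formaldehyde and Hoechst staining, confocal images were analysed cell by cell for cytoplasmic GFP, and images containing under 100 cells were excluded. Values are replicate medians of the per-plate modified Z-score of GFP intensity, scaled by 1.4826 × median absolute deviation.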
row,Structure (SMILES),Srxn1-GFP intensity median modified Z-score
1,C[C@]12C=CC(=O)CC1=CCC1C2[C@@H](O)C[C@@]2(C)C1CC[C@]2(O)C(=O)CO (stereo partly drawn) [euspeclibcmpd241],-0.692 (inactive)
2,COc1cc2oc3cc(OC)c(OC)c(CC=C(C)C)c3c(=O)c2c(OC)c1CC=C(C)C [euspeclibcmpd1951],13.2 (active)
3,O=C(O)C=C(CC(=O)O)C(=O)O [euspeclibcmpd1609],-0.206 (inactive)
4,Cn1c(O)cc(-c2ccccc2)c1O [euspeclibcmpd796],-0.502 (inactive)
5,CO[C@H]1CC(O[C@@H]2/C(C)=C/C[C@@H]3C[C@@H](C[C@]4(CC[C@H](C)[C@@H](C5CCCCC5)O4)O3)OC(=O)C3=CC(C)C(=NO)C4OC/C(=C\C=C\[C@@H]2C)[C@@]34O)O[C@@H](C)C1O (some centres not stated) [euspeclibcmpd601],8.72 (active)
6,CSC1(CNC(=O)Nc2cnn(C)c2Cl)CC1,1.35 (inactive)
7,Cc1cc(O)c2c(O)c3c(O)cccc3cc2c1 [euspeclibcmpd2068],2.58 (active)
8,CCOc1ccc2[nH]c3cc(N)ccc3c(=N)c2c1 [euspeclibcmpd1203],63.5 (active)
9,Nc1ccc(S(=O)(=O)c2ccc(N)cc2)cc1 [euspeclibcmpd82],0 (inactive)
10,C[C@]12CCC3c4ccc(O)cc4CCC3C1C[C@@H](O)[C@@H]2O (some centres not stated) [euspeclibcmpd2155],-0.253 (inactive)
11,O=c1c(O)cc2c(O)oc3c(=O)c(O)cc4c(O)oc1c2c43 [euspeclibcmpd1077],0.204 (inactive)
12,CC12CCC(=O)CC1=CCC1C2[C@@H](O)CC2(C)C1CC[C@]2(O)C(=O)COP(=O)(O)O (some centres not stated) [euspeclibcmpd153],-0.722 (inactive)
13,Nc1ccc(S(=O)(=O)Nc2ccc([N+](=O)[O-])cc2)cc1,1.07 (inactive)
14,Cc1cc(O)c2c(c1)C(=O)c1cc(O)cc(O)c1C2=O [euspeclibcmpd1604],0.573 (inactive)
15,CC(=O)Nc1cccc(O)c1 [euspeclibcmpd1259],-0.0594 (inactive)
16,CC(=O)O[C@@H]1CC2C(C)(C)C(=O)C3OC3[C@]2(C)C2CC[C@@]3(C)[C@H](c4ccoc4)OC(=O)C4OC43[C@@]21C (some centres not stated) [euspeclibcmpd1644],5.41 (active)
17,NS(=O)(=O)c1cc2c(cc1Cl)N=C(CSCc1ccccc1)NS2(=O)=O [euspeclibcmpd35],-0.327 (inactive)
18,Cc1ccc(O)cc1 [euspeclibcmpd76],-0.159 (inactive)
19,CC(C)=CCCC(C)[C@@H]1CC[C@]2(C)C3=C(CC[C@@]12C)C1(C)CC[C@H](O)C(C)(C)C1CC3 (some centres not stated) [euspeclibcmpd2235],2.85 (active)
20,Nc1ccc(S(=O)(=O)N=c2nccc[nH]2)cc1 [euspeclibcmpd274],-0.479 (inactive)
21,CCN(CCO)CCCC(C)N=c1cc[nH]c2cc(Cl)ccc12 (configuration not stated) [euspeclibcmpd728],0.226 (inactive)
22,COc1ccc(-c2coc3cc(OC)ccc3c2=O)cc1 [euspeclibcmpd2413],-0.165 (inactive)
23,COc1cccc2c(O)c3c(O)c4c(c(O)c3c(O)c12)=C(O[C@H]1C[C@H](N)[C@H](O)[C@H](C)O1)C[C@](O)(C(C)=O)C=4 [euspeclibcmpd83],0.648 (inactive)

row,Structure (SMILES),Srxn1-GFP intensity median modified Z-score
1,O=C(C=Cc1ccc(O)c(O)c1)O[C@@H]1C[C@](O)(C(=O)O)C[C@@H](O)[C@H]1O [euspeclibcmpd1682],1.16 (inactive)
2,Cc1nc(=N)c(C[n+]2csc(CCO)c2C)c[nH]1 [euspeclibcmpd454],-0.15 (inactive)
3,CCCc1nc2c(C)cc(-c3nc4ccccc4n3C)cc2n1Cc1ccc(-c2ccccc2C(=O)O)cc1 [euspeclibcmpd729],3.15 (active)
4,COc1cc(OC)c2c(=O)c(-c3ccc4c(c3)OCO4)coc2c1 [euspeclibcmpd1964],0.515 (inactive)
5,CC(C)=CCC/C(C)=C/CC/C(C)=C/CC/C(C)=C/CC/C(C)=C/CC/C(C)=C/CC/C(C)=C/CC/C(C)=C/CC/C(C)=C/CO [euspeclibcmpd1640],-0.00439 (inactive)
6,COc1c(O)c(C)c(C=CC(C)=CCC=C(C)CCC=C(C)CCC=C(C)CCC=C(C)CCC=C(C)CCC=C(C)CCC=C(C)CCC=C(C)CCC=C(C)C)c(O)c1OC [euspeclibcmpd1853],-0.0742 (inactive)
7,NCCSSCCN [euspeclibcmpd2395],-0.505 (inactive)
8,CC(=O)OC1CCC2(C)C(=CCC3C2CCC2(C)C(C(=O)O)CCC32)C1 (configuration not stated),0.226 (inactive)
9,Cc1cc(C)cc(-c2nnc(SCc3csc(Nc4ccccc4)n3)o2)c1,0.289 (inactive)
10,O=c1[nH]cnc2[nH]cnc12 [euspeclibcmpd1584],0.249 (inactive)
11,c1ccc2c(Cc3c[nH]c4ccccc34)c[nH]c2c1 [euspeclibcmpd2024],18.3 (active)
12,CC1(C)C2CC[C@@]3(C)C4=C(CC(=O)C3[C@@]2(C)CC[C@@H]1O[C@@H]1OC(C(=O)O)[C@@H](O[C@@H]2OC(C(=O)O)[C@@H](O)[C@H](O)[C@H]2O)[C@H](O)[C@H]1O)C1C[C@@](C)(C(=O)O)CC[C@]1(C)CC4 (some centres not stated) [euspeclibcmpd1807],-0.547 (inactive)
13,CC[C@H](/C=C/C(C)C1CCC2C3CC=C4CC(=O)CC[C@]4(C)C3CC[C@]12C)C(C)C (stereo partly drawn) [euspeclibcmpd1667],-0.11 (inactive)
14,COc1ccc2cc1Oc1ccc(cc1)C[C@H]1c3c(cc4c(c3Oc3cc5c(cc3OC)CCN(C)[C@@H]5C2)OCO4)CCN1C [euspeclibcmpd1270],4.85 (active)
15,CN[C@@H]1C(O)[C@@H](O[C@@H]2[C@@H](O)[C@H](O[C@H]3OC(CN)=CC[C@H]3N)[C@@H](N)C[C@H]2N)OC[C@]1(C)O (stereo partly drawn) [euspeclibcmpd452],-0.626 (inactive)
16,O=C(O)C1CC([C@H]2CCCCN2)CN2CCCCC12 (stereo partly drawn) [euspeclibcmpd1560],0.315 (inactive)
17,Cc1cc2c(s1)N=c1ccccc1=NC2N1CCN(C)CC1 (stereo not drawn) [euspeclibcmpd2354],0.441 (inactive)
18,CC(=O)OCC(=O)C1CCC2C3CC=C4C[C@@H](O)CC[C@]4(C)C3CC[C@]12C (some centres not stated) [euspeclibcmpd1443],0.217 (inactive)
19,COc1ccc2c(c1)OCC(Cc1ccc(OC)c(OC)c1)C2=O (configuration not stated) [euspeclibcmpd1645],15.4 (active)
20,NC(=O)C1CC2CCCCC2N1c1cc(Cl)c(C(F)(F)F)cc1[N+](=O)[O-] (configuration not stated),0.587 (inactive)
21,CC(C)(C)NCC(O)COc1cccc2c1CCCC2=O (configuration not stated) [euspeclibcmpd764],-0.976 (inactive)
22,NC[C@@H]1CC[C@@H](N)[C@@H](O[C@H]2[C@H](O)[C@@H](O[C@H]3O[C@H](CO)[C@@H](O)[C@H](N)[C@H]3O)[C@H](N)C[C@@H]2N)O1 [euspeclibcmpd1045],-0.0322 (inactive)
23,CC(COc1ccccc1)N(CCCl)Cc1ccccc1 (configuration not stated) [euspeclibcmpd203],3.84 (active)

row,Structure (SMILES),Srxn1-GFP intensity median modified Z-score
1,COc1cc(NS(C)(=O)=O)ccc1N=c1c2ccccc2[nH]c2ccccc12 [euspeclibcmpd557],-1.65 (inactive)
2,CC1=C(CC(=O)O)c2cc(F)ccc2C1=Cc1ccc([S+](C)[O-])cc1 (configuration not stated) [euspeclibcmpd284],-0.29 (inactive)
3,N=c1[nH]c(=N)c2nc(CNc3ccc(C(=O)NC(CCC(=O)O)C(=O)O)cc3)cnc2[nH]1 (configuration not stated) [euspeclibcmpd911],10 (active)
4,CCCCCCCCCCCCCCCC[N+](C)(C)C [euspeclibcmpd1124],7.69 (active)
5,CN1CCN(CCCN2c3ccccc3Sc3ccc(Cl)cc32)CC1 [euspeclibcmpd249],3.78 (active)
6,O=c1c(O)cc(C2Oc3cc(O)cc(O)c3C[C@H]2O)cc2c(C3Oc4cc(O)cc(O)c4C[C@@H]3O)cc(O)c(O)c12 (stereo partly drawn) [euspeclibcmpd1420],-0.548 (inactive)
7,COc1ccc2c(c1)O[C@@H]1COc3cc(OC)c(OC)cc3C1C2=O (stereo partly drawn) [euspeclibcmpd1700],22.8 (active)
8,COc1[nH]cnc(=NS(=O)(=O)c2ccc(N)cc2)c1OC [euspeclibcmpd917],-0.467 (inactive)
9,Nc1ccc(NC(=O)c2cc(Cl)ccc2O)c(Cl)c1,1.83 (inactive)
10,CC(C)c1nc(CN(C)C(=O)NC(C(=O)N[C@@H](Cc2ccccc2)C[C@H](O)[C@H](Cc2ccccc2)NC(=O)OCc2cncs2)C(C)C)cs1 (some centres not stated) [euspeclibcmpd486],0.333 (inactive)
11,CN[C@@H]1[C@@H](O[C@H]2O[C@H](CO)[C@@H](N)[C@H](O)[C@H]2O)O[C@H]2C[C@@H](N)[C@H](O[C@H]3[C@H](O)[C@@H](O)[C@H](N)C[C@@H]3N)O[C@@H]2[C@@H]1O [euspeclibcmpd2180],-0.708 (inactive)
12,O=C(N/N=C/c1ccc([N+](=O)[O-])o1)c1ccc(O)cc1 [euspeclibcmpd1226],0.949 (inactive)
13,COc1cc2c(cc1OC)C1C(=O)c3ccc4c(c3O[C@@H]1CO2)C=CC(C)(C)O4 (stereo partly drawn) [euspeclibcmpd1734],12.7 (active)
14,COc1ccc2c(c1)O[C@H]1c3ccc(OC)cc3OC[C@@H]21 [euspeclibcmpd1733],-0.45 (inactive)
15,CO[C@@]1(NC(O)=c2sc(=C(C(N)=O)C(=O)O)s2)C(=O)N2C(C(=O)O)=C(CSc3nnnn3C)CSC21 (some centres not stated) [euspeclibcmpd474],-0.0789 (inactive)
16,CC(=O)N1CCc2cc(C(=O)C(C)Sc3nnc4c(Cl)cc(Cl)cn34)ccc21 (configuration not stated),1.9 (inactive)
17,CON(C)C(=O)c1ccccc1Nc1cccc(C(F)(F)F)c1,1.46 (inactive)
18,NCCS(=O)(=O)O [euspeclibcmpd625],-0.209 (inactive)
19,N=c1[nH]c(=O)c2ncn(COCCO)c2[nH]1 [euspeclibcmpd586],0.00752 (inactive)
20,Cc1ccc2c(c1)CC[C@H]1CC(=O)CC[C@]21C [euspeclibcmpd2206],0.163 (inactive)
21,CC12CCC3c4ccc(O)cc4CCC3C1C[C@H](O)[C@@H]2O (some centres not stated) [euspeclibcmpd2315],-0.0343 (inactive)
